Compound activity as filed in PubChem.
Hits are enriched below; roughly 0.92% of the tested compounds scored in any of these assays.
RXFP1 antag: qHTS Assay for Antagonists of the Relaxin Receptor RXFP1 | HEK293-RXFP1, relaxin-stimulated cAMP HTRF, 30 min; hits give low values | activity change, negative = inhibition, % at 57.5 µM | 350,000 tested, 0.59% active;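 active = activity change of -60% or lower, but not beyond a set lower limit; inconclusive = change between -60% and -40%, or beyond the set limit; inactive = change above -40%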; also: % is scaled to controls: 0 for no effect and ±100 for the full control effect
Luc counter: Counterscreen for Luciferase (Kinase-Glo TM) Inhibition. Luciferin 4-monooxygenase (Photuris pensylvanica), Q27757. Kinase-Glo luciferase, ATP luminescence, 8 min. Potency, µM (doses to about 38.3 µM), for inactives: top-dose activity change, negative = inhibition, most hits filed as inhibitors. 200,000 tested, 0.28% active. AID 1379, 2008; also: potency is read from the fitted curve at half-maximal effect; % is scaled to controls: 0 for no effect and ±100 for the full control effect; nearly all actives have a fitted effect of over 60% in size
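Compound is pinned into ATP-containing buffer (10 uM ATP, imidazole pH 7.2, 7 mM MgCl2). Kinase-Glo luciferase reagent is then added. Light output is recorded following an 8-min room-temperature incubation.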
RXFP1 ag: qHTS Assay for Agonists of the Relaxin Receptor RXFP1; Relaxin receptor 1 (Homo sapiens), Q9HBX9; 370,000 tested, 0.3% active; Potency, µM (titrated, usually from 57.5 µM), for the others: at the top dose activation, most hits filed as activators; AID 2676, 2010; HEK293T-RXFP1 cAMP TR-FRET, 30 min; response scale: percent of porcine relaxin response, buffer zero; also: potency is read from the fitted curve at half-maximal effect; % is scaled to controls: 0 for no effect and ±100 for the full control effect; nearly all actives have a fitted effect of over 60% in size
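HEK293 cells stably expressing RXFP1, treated 30 min at 37C with compounds plus PDE4 inhibitor Ro 20174; cAMP measured by HTRF TR-FRET. Normalized to buffer and 29 nM porcine relaxin; EC50 by Hill fit.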
PKM2 act: qHTS Assay for Activators of Human Muscle isoform 2 Pyruvate Kinase; purified PKM2, Kinase-Glo ATP luminescence, activation; response scale: 0% is enzyme alone, no compound; 260,000 tested, 0.34% active; Pyruvate kinase PKM (Homo sapiens), P14618; Potency, µM (titrated, usually from 57.5 µM), without a hit: at the top dose activation, actives largely listed as activators; also: potency is read from the fitted curve at half-maximal effect; % is scaled to controls: 0 for no effect and ±100 for the full control effect; nearly all actives have a fitted effect of over 55% in size
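Purified hPK-M2 (>95% pure) converted ADP (0.1 mM final) to ATP with 0.5 mM PEP in 50 mM imidazole pH7.2, KCl, MgCl2, Tween 20, BSA; 1 h at room temperature. ATP detected by Kinase-Glo luminescence.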
GALK inh: qHTS Assay for Inhibitors of Human Galactokinase (GALK) | P51570 | Purified GALK, Kinase-Glo residual ATP luminescence | Potency, µM (doses to about 57.5 µM), inactives show top-dose activity change, negative = inhibition, usual class: inhibitors | 270,000 tested, 0.007% active | AID 1868, 2009; also: potency is read from the fitted curve at half-maximal effect; % is scaled to controls: 0 for no effect and ±100 for the full control effect
Target sequence (P51570 whole entry, looked up): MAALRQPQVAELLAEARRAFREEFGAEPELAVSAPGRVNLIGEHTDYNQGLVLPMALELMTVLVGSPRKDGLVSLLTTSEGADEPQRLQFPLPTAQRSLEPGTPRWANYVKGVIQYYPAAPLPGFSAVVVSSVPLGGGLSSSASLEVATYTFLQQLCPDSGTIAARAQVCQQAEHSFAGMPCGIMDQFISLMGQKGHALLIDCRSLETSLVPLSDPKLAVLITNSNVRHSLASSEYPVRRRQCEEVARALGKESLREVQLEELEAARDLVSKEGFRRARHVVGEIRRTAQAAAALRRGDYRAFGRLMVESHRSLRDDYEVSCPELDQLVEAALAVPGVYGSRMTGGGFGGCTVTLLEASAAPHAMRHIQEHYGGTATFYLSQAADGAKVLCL
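The enzyme phosphorylates galactose (100 uM) using ATP (35 uM); inhibition is detected as higher residual ATP, quantified by bioluminescence after 1 h reaction at room temperature, pH 8.0.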
miR-21 act: qHTS Assay for Modulators of miRNAs and/orActivators of miR-21; AID 2288, 2010; 340,000 tested, under 10 active; HeLa miR-21 FLuc reporter, luciferase, 48 h; Potency, µM (doses to about 38.3 µM), for inactives: at the highest dose activity change, positive = activation, usual class: activators;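 also: % of control where 0% means no effect; miR-21 action dims this reporter so a rising signal means less miR-21 action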
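Luminescence from a firefly luciferase reporter carrying a miR-21 binding site downstream, stably expressed under a CMV promoter in HeLa cells that make miR-21 endogenously, reports miRNA modulation after 48 h compound exposure up to approximately 40uM final.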
Active calls of the source: *; ? = inconclusive; . = no result given; [ ] = another dose, or the depositor's remark. Unless noted, calls follow the shape of the dose curve; as a rule, active = well fitted curve in the direction sought with a large enough effect; inconclusive = small, poorly fitted or top-dose-only effect, or another doubt; inactive = no such curve, though single readings can be large; an effect the other way counts as inactive or inconclusive.

SMILES | RXFP1 antag | Luc counter | RXFP1 ag | PKM2 act | GALK inh | miR-21 act
Cc1cccc(C)c1NC(=O)c1nc(S(=O)(=O)Cc2ccccc2)ncc1Cl | -70* | . | -2% | . | 5% | ?
N#C/C(=C\c1cccc(Oc2ccccc2)c1)C(=O)N1CCOCC1 | -102* | 0% | 0% | 1% | 2% | -7%
O=C(CCCCN1CCCCC1)c1ccccc1 | 6 | . | . | . | . | .
COc1ccc(NS(=O)(=O)c2ccc(O)c(NC(=O)c3ccc(S(=O)(=O)N4CCCCCC4)cc3)c2)cc1 | -22 | -2% | 10% | 7% | 1% | 0%
COc1ccc2c(c1)C(=O)[C@H](OC(=O)Nc1ccc(OC(F)F)cc1)[C@@H](c1ccc(OC)c(Br)c1)O2 | . | 0% | . | . | . | .
C[C@H](CN1CCCC1)C(=O)c1ccc(C(F)(F)F)cc1 | 8 | . | . | . | . | .
Cc1cc(S(=O)(=O)Nc2ccc3c(c2)COC3=O)ccc1F | -7 | 6% | 4% | 11µM* | -2% | -13%
CCOC(=O)c1c(-c2ccccc2Cl)csc1NC(=O)CSc1nc(C)cc(=O)[nH]1 | -80* | 0% | 1% | 3% | 1% | -2%
C(=C\c1nc2ccccc2[nH]1)/c1ccccc1 | 9 | 3.5µM* | 6% | -63% | 11% | 20%
CCCN(CCC)CCNC(=O)c1cc2c(=O)oc3ccc(C)cc3c2s1 | . | . | 3% | . | . | -2%
COc1ccc(-c2nn(C)c3sc(C(=O)Nc4cc(OC)c(OC)c(OC)c4)cc23)cc1OC | -2 | . | 2% | . | . | -1%
Cc1ccc(-n2nnc3c(=O)oc4ccccc4c32)cc1 | -89* | 0% | -2% | -13% | -1% | -1%
O=C(Nc1ccc(N2CCN(C(=O)c3cccs3)CC2)cc1)c1ccc(F)cc1 | -66* | . | 0% | -2% | 16% | 16%
O=C(c1ccccc1)N1CCC(c2nc3ccccc3o2)CC1 | -13 | . | 2% | . | . | 13%
COc1cccc(CN(c2ccc3c(c2)CCC3)S(=O)(=O)c2ccc(-n3cnnn3)c(OC)c2)c1 | -2 | 0% | 0% | 7% | 1% | -6%
O=[N+]([O-])c1cc(Cl)ccc1-c1nc(-c2ccncc2)no1 | 0 | -1% | -1% | 7% | 8% | -40%
Cc1[nH]c(C)c2c(=O)n(Cc3ccccc3Cl)ncc12 | 7 | . | . | . | . | .
C=CCNC(=S)NC(=O)c1ccc(C)c(Br)c1 | -4 | -3% | 2% | -1% | 0% | -36%
COc1ccc2nc(C)cc(SCC(=O)N/N=C/c3cccc4ccccc34)c2c1 | 1 | 3% | 0% | -3% | 1% | 18%
Oc1ccc(CNc2cccc(F)c2F)c2cccnc12 | . | . | 1% | . | . | .
O=C(CCc1ccccc1)NNC(=O)c1ccncc1 | 8 | . | . | . | . | .
CC(=O)Nc1sc(N/N=C/c2ccc(C)cc2)nc1-c1ccc(C)cc1 | -5 | . | -4% | 7.1µM* | -2% | -31%
COc1ccc(Nc2nc(-c3sc(C)nc3C)cs2)cc1 | -61* | . | 0% | 6% | . | 6%
Cc1nn(-c2ccccc2)c(C)c1/C=N/Nc1nc2ccccc2[nH]1 | -6 | 10µM* | -2% | -19% | 2% | ?
Cc1c(C(=O)N(C)C2CCCCC2)sc2nc3ccc(N)cc3n12 | . | 3%[39.9 µM] | . | . | . | .
SMILES | RXFP1 antag | Luc counter | RXFP1 ag | PKM2 act | GALK inh | miR-21 act
O=C(Nc1ccc(NC(=O)c2ccco2)nc1)c1ccco1 | -3 | -23% | 1% | -19% | 1% | -4%
Cc1ccc(C)n1-c1ccc(C(=O)NN)cc1 | -71* | 2% | -1% | 3% | 1% | -13%
CCOc1ccc(N(CCCCO)C(=S)NC(=O)c2ccc(C)c(Br)c2)cc1 | -90* | 0% | 0% | -1% | -1% | -14%
COc1ccc(NC(=O)c2ccc3c(c2)NC(=O)CS3)cc1S(=O)(=O)Nc1ccc(Br)cc1 | -3 | 5% | -1% | -4% | -1% | ?
CN1/C(=C\C(=O)COC(=O)c2ccco2)C(C)(C)c2ccccc21 | -4 | 2% | -2% | -2% | 0% | -3%
COc1ccccc1NC(=O)COC(=O)CC(C)(C)CC1=NS(=O)(=O)c2ccccc2N1 | -83* | . | -1% | . | 5% | 13%
Cc1ccc(C)n1-c1ccc(C(=O)NCc2ccncc2)cc1 | 4 | 3% | 0% | -3% | 10% | 2%
O=C(CCCn1c(=S)[nH]c2cc3c(cc2c1=O)OCO3)NCc1ccccc1Cl | -108* | . | ? | . | 1% | -3%
CN(Cc1cccc2ccccc12)Cc1cccc2ccccc12 | . | -6%[7.66 µM] | . | . | . | .
O=C(NC1CCCCC1)c1ccc(Cn2c(SCc3ccccc3F)nc3cccnc32)cc1 | -3 | . | -1% | . | . | 14%
COc1cc(/C=N/Nc2nn3cnnc3c3ccccc23)ccc1O | -20 | 13µM* | 3% | -68% | 8% | -5%
NC(=S)c1cc2ccc(O)cc2oc1=O | . | -17% | 13µM* | -17% | 1% | -10%
CCCCNC(=NCc1cccc(C(F)(F)F)c1)Nc1ccccc1 | -26 | . | 0% | . | -1% | 19%
O=C(Nc1ccccc1C(=O)N/N=C/c1ccncc1)c1ccccc1 | -4 | 1.8µM* | 5% | -84% | 19% | -22%
COc1ccc(C(=O)N=c2sc3c(C)ccc(OC)c3n2C)cc1 | -7 | 13µM* | 22% | 3% | 5% | -62%
Cc1ccc2nc(C)c(C(=O)N/N=C/c3ccc(C(=O)O)cc3)cc2c1 | -62* | -1% | -2% | -2% | 1% | -1%
COc1ccc(NC(=O)CN2CCN(S(=O)(=O)c3ccc(Cl)cc3)CC2)cc1Cl | 0 | 0% | 3% | -1% | -1% | 1%
CCCC1(c2ccccc2)NC(=O)N(CC(=O)Nc2sc(-c3ccccc3)cc2C(=O)OCC)C1=O (stereo not drawn) | -7 | 17% | 28µM* | 1% | -4% | -12%
